Assay results reported in PubChem BioAssay (NCI).
The panel holds about 83,000 compounds, 20% with a hit somewhere; the sample as a whole holds those more often.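 In brief: 96-well plates, 48 h treatment, single concentration, percent growth endpoint.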 Calls of active or inactive are those of the source. Rule for the calls: active = growth percent below 10; inactive = the rest.

Legend:
Test in all cases: NCI-60 one-dose screen, 48 h (100 = growth as untreated, 0 = no growth, -100 = all killed)
Conditions in all cases: 10 µM unless noted
DU-145 prostate = test system: DU-145 prostate
MALME-3M melanoma = test system: MALME-3M melanoma
MDA-MB-231 breast = test system: MDA-MB-231 breast
RXF 393 renal = test system: RXF 393 renal
SF-268 CNS = test system: SF-268 CNS
SF-295 CNS = test system: SF-295 CNS
SF-539 CNS = test system: SF-539 CNS
UACC-257 melanoma = test system: UACC-257 melanoma
M14 melanoma = test system: M14 melanoma
K-562 leukemia = test system: K-562 leukemia

Measured: growth

Nc1ccc(SSc2ccc(N)cc2)cc1
inactive: DU-145 prostate 111% | MALME-3M melanoma 104% | MDA-MB-231 breast 82.4% | RXF 393 renal 108% | SF-268 CNS 106% | SF-295 CNS 82.6% | SF-539 CNS 106% | UACC-257 melanoma 86.1% | M14 melanoma 97.7%

CN(C)c1ccc(/C=N/N=C(\C#N)[S][Sn]([Cl])([c]2ccccc2)[c]2ccccc2)cc1
inactive: SF-268 CNS 42.9% | SF-295 CNS 107% | UACC-257 melanoma 21.3%
active: DU-145 prostate 5.62% | K-562 leukemia 3.13% | MALME-3M melanoma -50.8% | MDA-MB-231 breast -12.7% | RXF 393 renal -86.3% | SF-539 CNS -16.3% | M14 melanoma 4.46%

O=C1C2=C(Nc3cc([N+](=O)[O-])ccc3N2)OC1c1c2ccccc2cc2ccccc12 (configuration not stated)
inactive: DU-145 prostate 74.6% | K-562 leukemia 21.6% | MALME-3M melanoma 97.9% | MDA-MB-231 breast 65.8% | RXF 393 renal 65.1% | SF-268 CNS 33.2% | SF-295 CNS 57.5% | SF-539 CNS 58.8% | UACC-257 melanoma 74.4% | M14 melanoma 70.1%

Cn1c2ccccc2c2nnc(N/N=C/c3ccccn3)nc21
inactive: DU-145 prostate 13.7% | K-562 leukemia 10.2% | MDA-MB-231 breast 56.2%
active: MALME-3M melanoma -34.1% | SF-268 CNS 6.74% | SF-295 CNS -25.3% | SF-539 CNS -35.9% | UACC-257 melanoma 7.22% | M14 melanoma -42.1%

S=C(NCCNC(=S)[S][Sn]([c]1ccccc1)([c]1ccccc1)[c]1ccccc1)[S][Sn]([c]1ccccc1)([c]1ccccc1)[c]1ccccc1
active: DU-145 prostate -96.1% | MALME-3M melanoma -70.4% | MDA-MB-231 breast -82.1% | RXF 393 renal -99.7% | SF-268 CNS -90.9% | SF-295 CNS -83.5% | SF-539 CNS -81.7% | UACC-257 melanoma -100% | M14 melanoma -94%

CNc1ccc2c(c1)c1ccccc1n2C
inactive: DU-145 prostate 102% | K-562 leukemia 105% | MALME-3M melanoma 106% | MDA-MB-231 breast 98.5% | RXF 393 renal 113% | SF-268 CNS 95.1% | SF-295 CNS 98.7% | SF-539 CNS 98.1% | UACC-257 melanoma 107% | M14 melanoma 116%

COC(=O)c1nc(=S)[nH]c(C(=O)OC)c1C(=O)c1ccccn1
active: SF-295 CNS -1.15%
inactive: DU-145 prostate 39.5% | K-562 leukemia 17.7% | MALME-3M melanoma 30.7% | MDA-MB-231 breast 33.6% | RXF 393 renal 43.2% | SF-268 CNS 34.3% | SF-539 CNS 15.6% | UACC-257 melanoma 75.7% | M14 melanoma 17.9%

OC(CNc1ccnc2cc(Cl)ccc12)CNc1ccnc2cc(Cl)ccc12
inactive: DU-145 prostate 57.4% | RXF 393 renal 97.4% | SF-268 CNS 82.2% | SF-295 CNS 71.6% | UACC-257 melanoma 93.5% | M14 melanoma 20.1%
active: K-562 leukemia 2.44% | MALME-3M melanoma -77.9% | MDA-MB-231 breast -56.5% | SF-539 CNS -79.8%

O=C1N[C@H]2[C@H](CS[C@H]2CCCCC(=O)N(CCP(c2ccccc2)c2ccccc2)CCP(c2ccccc2)c2ccccc2)N1
inactive: DU-145 prostate 95.6% | K-562 leukemia 69.3% | MALME-3M melanoma 91.7% | MDA-MB-231 breast 80.9% | RXF 393 renal 96.5% | SF-268 CNS 88.8% | SF-295 CNS 83.6% | SF-539 CNS 99.5% | UACC-257 melanoma 79.6% | M14 melanoma 97.3%
